# Assay results from the supplement of paper PMC13380429.
# A number with no mark means an inactive call.
# Tested on: Vero E6 infected with SARS-CoV-2
# Experiment: SARS-CoV-2 infection rate relative to infected DMSO; higher = more infection, active = 60 or less
# Conditions: 24 h
row,Compound,SARS-CoV-2 infection rate
1,N[C@H]1C(O)O[C@H](CO)[C@@H](O)[C@@H]1O (mixture of isomers) [glucosamine] (10 µM),105%
2,COc1ccc(-c2coc3cc(O)cc(O)c3c2=O)cc1 [4-methylgenistein] (10 µM),103%
3,O=C(NC1CCC1)c1ccc(C#Cc2cccc(F)c2)nc1 (10 µM),99%
4,CN(C)[C@@H](CCOc1cccc2ccccc12)c1ccccc1 [dapoxetine] (10 µM),76%
5,C[C@@H]1C[C@H]2[C@@H]3C[C@H](F)C4=CC(=O)C=C[C@]4(C)[C@@]3(F)[C@@H](O)C[C@]2(C)[C@@]1(O)C(=O)COC(=O)C(C)(C)C [flumethasone-pivalate] (10 µM),80%
6,CCn1nc(C2CCN(C(=O)CCO)CC2)nc1-c1cnc(N)c(-c2nnc(C(C)(C)C)o2)n1 (0.833333 µM),94%
7,OC[C@H]1O[C@@H](c2ccc(F)c(Cc3cc4ccccc4s3)c2)[C@H](O)[C@@H](O)[C@@H]1O [ipragliflozin-L-proline] (10 µM),110%
8,CCn1c2ccccc2c2cc(CNC)ccc21 (10 µM),56% (active)
9,O=C(NO)c1ccc(O)c(O)c1 [didox] (10 µM),96%
10,C[n+]1c2cc(N)ccc2cc2ccc(N)cc21.Nc1ccc2cc3ccc(N)cc3nc2c1 [acriflavine] (0.833333 µM),108%
11,CN1[C@@H]2CC[C@H]1C[C@@H](OC(=O)N1Cc3ccccc3NC1=O)C2 (10 µM),108%
